# Test results as given in PMC4242493, “Sequence specificity incompletely defines the genome-wide occupancy of Myc”.
# The full ranking holds about 33,000 sequences; the median of “normalized occupancy” is about 0.075, and the highest 2% start at about 0.095. Shown is part of a subset that was picked to be rich in the highest values.
# Molecular target: MaxL homodimer (Homo sapiens, UniProt P61244 1-160)
# Assay: universal protein-binding microarray (PBM); PBS-based mixture, 10 nM His-tagged protein dimer, 2% milk, 200 ng/uL BSA, 50 ng/uL salmon testes DNA, 0.02% TX-100; detection with Alexa 488 anti-His antibody;; high values mean tight binding
# Conditions: protein: recombinant; tags: C-terminal His-tag (pET21a); chain copies: 2; dsDNA, one strand shown
# Outline: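 Binding occupancy is a fluorescence intensity normalised to the intensity of the highest-ranked sequence word. Those intensities came from 8-mers on Agilent 4 x 44 K 'all 10-mer' universal arrays incubated with 10 nM His-tagged protein dimer. Bound protein was detected with 10 ng/μL fluorophore-conjugated anti-His antibody before scanning on a GenePix 4400A.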
# Sequence of MaxL homodimer (P61244 whole entry): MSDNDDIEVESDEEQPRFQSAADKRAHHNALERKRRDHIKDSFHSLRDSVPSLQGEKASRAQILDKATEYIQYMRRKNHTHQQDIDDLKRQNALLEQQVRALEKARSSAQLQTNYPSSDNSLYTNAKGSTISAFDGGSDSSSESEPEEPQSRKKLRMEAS
row,Sequence,binding signal
1,AAGCATTC,0.0773 normalized occupancy
2,ACGGTTAA,0.0751 normalized occupancy
3,CCCGTGAG,0.0759 normalized occupancy
4,AGCGTGTG,0.0954 normalized occupancy
5,CCTACAGC,0.0762 normalized occupancy
6,CTACCCGA,0.0741 normalized occupancy
7,ACGCGAAG,0.0765 normalized occupancy
8,AGACGTGG,0.0819 normalized occupancy
9,CCACCTGC,0.0984 normalized occupancy
10,AATGAACC,0.0718 normalized occupancy
11,ATGGGAGC,0.0768 normalized occupancy
12,CCCATGTA,0.0872 normalized occupancy
13,CGCTCTAA,0.0739 normalized occupancy
14,ACGTGTTA,0.109 normalized occupancy
15,AAGCATCA,0.076 normalized occupancy
16,AAAACGAG,0.0747 normalized occupancy
17,GACGACGA,0.0747 normalized occupancy
18,CCATGTTA,0.0847 normalized occupancy
19,CCGTGGCG,0.0765 normalized occupancy
20,CATGGGAA,0.0896 normalized occupancy
21,AACGTGGC,0.107 normalized occupancy
22,CCCGTGCA,0.0874 normalized occupancy
23,AAACGTAG,0.0771 normalized occupancy
24,ACGTGGCC,0.094 normalized occupancy
25,AAGTGTCT,0.073 normalized occupancy
26,ACATGAGA,0.0971 normalized occupancy

row,Sequence,binding signal
1,AACGTGGT,0.125 normalized occupancy
2,TAATGCTA,0.0758 normalized occupancy
3,GCGATTCC,0.0814 normalized occupancy
4,ACCACGGT,0.0803 normalized occupancy
5,CAGGTGGC,0.0954 normalized occupancy
6,CAAATCTA,0.0804 normalized occupancy
7,AACATCCA,0.0849 normalized occupancy
8,CAAGGGGC,0.0772 normalized occupancy
9,ATAACGTG,0.113 normalized occupancy
10,CACATTGC,0.0923 normalized occupancy
11,ACCCCGTG,0.108 normalized occupancy
12,GAGCATCA,0.0734 normalized occupancy
13,ACGTGTAT,0.117 normalized occupancy
14,ACGTGGCA,0.106 normalized occupancy
15,ATGTCACG,0.101 normalized occupancy
16,AGAGATTC,0.0757 normalized occupancy
17,ATTGGCAG,0.0726 normalized occupancy
18,GACATTGA,0.078 normalized occupancy
19,ACTTTGAA,0.0759 normalized occupancy
20,ATGAAGCA,0.082 normalized occupancy
21,CACATGTG,0.216 normalized occupancy
22,CCAATCTA,0.073 normalized occupancy
23,ACACAGGC,0.0789 normalized occupancy
24,ACACACGG,0.083 normalized occupancy
25,ACGAGACA,0.0856 normalized occupancy
26,CGCGCTTC,0.0753 normalized occupancy

row,Sequence,binding signal
1,CCCTAATA,0.0744 normalized occupancy
2,ACCCCATA,0.0838 normalized occupancy
3,ACACCTGT,0.0912 normalized occupancy
4,ACGTGTAC,0.0984 normalized occupancy
5,CGAAAATC,0.0726 normalized occupancy
6,CATTTGAG,0.0913 normalized occupancy
7,CCATGAGC,0.0818 normalized occupancy
8,TATGCGGA,0.0786 normalized occupancy
9,AGTGTGGC,0.0795 normalized occupancy
10,ACACATCT,0.0851 normalized occupancy
11,AACACGCT,0.0974 normalized occupancy
12,ATGTGAGG,0.0857 normalized occupancy
13,GCGTGTAC,0.1 normalized occupancy
14,AGGTGCAT,0.0863 normalized occupancy
15,CTGTGATC,0.0728 normalized occupancy
16,ATGTTGTG,0.0817 normalized occupancy
17,CAATGTGC,0.0924 normalized occupancy
18,AACGCGAC,0.0746 normalized occupancy
19,GATGCACC,0.0775 normalized occupancy
20,ATGCATAG,0.0814 normalized occupancy
21,CAGCTGAA,0.0749 normalized occupancy
22,AGTGTGCA,0.0821 normalized occupancy
23,AAACATGT,0.0983 normalized occupancy
24,TAGTTGGA,0.0742 normalized occupancy
25,ACTCATAC,0.074 normalized occupancy
26,ACATGCTG,0.124 normalized occupancy

row,Sequence,binding signal
1,AAACGAAG,0.0718 normalized occupancy
2,AATGCTTC,0.0816 normalized occupancy
3,CAGGGGGA,0.0851 normalized occupancy
4,CCAATGCG,0.0793 normalized occupancy
5,CCTGGGAC,0.0732 normalized occupancy
6,GACCATGA,0.0823 normalized occupancy
7,CTTTCTGC,0.0723 normalized occupancy
8,ATGAGGGA,0.0908 normalized occupancy
9,ATGATAAG,0.0844 normalized occupancy
10,AGACGACA,0.0751 normalized occupancy
11,CTTATAGA,0.0769 normalized occupancy
12,CACATGTA,0.147 normalized occupancy
13,TCCGAAAA,0.0774 normalized occupancy
14,CACGCTGC,0.131 normalized occupancy
15,CCCCACGA,0.0848 normalized occupancy
16,AATCTAAA,0.0727 normalized occupancy
17,GCATGGCA,0.102 normalized occupancy
18,CGGTCTCA,0.0736 normalized occupancy
19,TATGCCGA,0.0757 normalized occupancy
20,CCGTGAAG,0.0739 normalized occupancy
21,ACCACGTC,0.0945 normalized occupancy
22,AAATGGGT,0.0763 normalized occupancy
23,ATGACGCG,0.0781 normalized occupancy
24,CAACGTAA,0.0776 normalized occupancy
25,AGGAAAAC,0.075 normalized occupancy
26,CAACGTGC,0.122 normalized occupancy

row,Sequence,binding signal
1,CTGTGTGC,0.0783 normalized occupancy
2,ACCGTGGG,0.0732 normalized occupancy
3,CTATGCTA,0.0768 normalized occupancy
4,AATGGTCA,0.0816 normalized occupancy
5,CAGGCTGA,0.0746 normalized occupancy
6,CCGTCATC,0.0727 normalized occupancy
7,CATCACGC,0.0961 normalized occupancy
8,ACCGTGGA,0.0797 normalized occupancy
9,ACAAAGGG,0.0742 normalized occupancy
10,AGTAGTGG,0.0787 normalized occupancy
11,ATTGGAAC,0.076 normalized occupancy
12,ACCCACGG,0.0796 normalized occupancy
13,ACACCACC,0.086 normalized occupancy
14,CTTGCGTA,0.0773 normalized occupancy
15,GTGTGTCA,0.0887 normalized occupancy
16,CCTCATGA,0.0951 normalized occupancy
17,TGCGTGAA,0.0808 normalized occupancy
18,ATCACGGC,0.0739 normalized occupancy
19,AGGTGGTC,0.0855 normalized occupancy
20,CTTCTTTA,0.075 normalized occupancy
21,TTAGTAAA,0.0726 normalized occupancy
22,AACCACAC,0.0854 normalized occupancy
23,AACAAACC,0.074 normalized occupancy
24,GCCGTGGA,0.0736 normalized occupancy
25,GCGTGTGA,0.0941 normalized occupancy
26,ACGACGTG,0.0963 normalized occupancy

row,Sequence,binding signal
1,CATGGCTA,0.0864 normalized occupancy
2,ACAACTAA,0.0755 normalized occupancy
3,TAGTTTGA,0.0723 normalized occupancy
4,CAATGTGA,0.0948 normalized occupancy
5,GCCACCCC,0.0827 normalized occupancy
6,ACATATGA,0.0952 normalized occupancy
7,CATGTTTA,0.0975 normalized occupancy
8,ATAACATG,0.0981 normalized occupancy
9,GTACGTTA,0.0781 normalized occupancy
10,GATGTGGC,0.0839 normalized occupancy
11,CCCACCCC,0.0962 normalized occupancy
12,CAGCATAC,0.0829 normalized occupancy
13,ATTGTTAA,0.0765 normalized occupancy
14,CTCATGGA,0.0927 normalized occupancy
15,GTGTGGTA,0.0868 normalized occupancy
16,ATGCCCTG,0.0757 normalized occupancy
17,GTACGTGA,0.078 normalized occupancy
18,ATGTACGA,0.0873 normalized occupancy
19,CATACACA,0.0892 normalized occupancy
20,ATGTTTGG,0.0806 normalized occupancy
21,AGGAGACA,0.084 normalized occupancy
22,CACGTCCG,0.0797 normalized occupancy
23,GCATGTCC,0.0929 normalized occupancy
24,AAATGCGG,0.0791 normalized occupancy
25,GGCATACA,0.0776 normalized occupancy
26,CGCAAGAG,0.0757 normalized occupancy

row,Sequence,binding signal
1,CCCCGTTA,0.0766 normalized occupancy
2,GCATGGGA,0.0967 normalized occupancy
3,CACGCGAA,0.105 normalized occupancy
4,AGACAGAA,0.0751 normalized occupancy
5,GTGTGGGA,0.0899 normalized occupancy
6,ATCATGCG,0.105 normalized occupancy
7,AAGCATGG,0.11 normalized occupancy
8,ATGCACGA,0.0913 normalized occupancy
9,CGTGCTTC,0.0896 normalized occupancy
10,AATGTTTA,0.0748 normalized occupancy
11,CTCATGCA,0.0963 normalized occupancy
12,CCCACGCG,0.148 normalized occupancy
13,CTTAAGCA,0.077 normalized occupancy
14,AAACGTAT,0.0746 normalized occupancy
15,GTGAGTGA,0.0775 normalized occupancy
16,ATAGTGAA,0.0751 normalized occupancy
17,AACAGGTC,0.0733 normalized occupancy
18,AGGACAAG,0.0738 normalized occupancy
19,GATGACTA,0.0757 normalized occupancy
20,CGGCAAGC,0.0718 normalized occupancy
